# Source: PubChem BioAssay
# An excerpt weighted towards active compounds, which were near 0.97% of everything screened.
# LAP4-GFP MLPCN: yeast TOR pathway LAP4-GFP modulation. S. cerevisiae LAP4-GFP multiplex, flow cytometry GFP, 3 h; median GFP as percent of DMSO wells. GFP response vs DMSO, % at 10 µM. actives 0.34% (n = 320,000). AID 2023;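 active = GFP response vs DMSO above a set limit, about the screen mean plus 3 SD, cut at about 150% in these data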
# CIT2 TOR yeast: yeast TOR pathway CIT2-GFP modulation; S. cerevisiae CIT2-GFP strain, flow cytometry, 3 h; 100 means same as DMSO wells; AID 2029; actives 0.065% (n = 320,000); GFP response vs DMSO, % at 10 µM;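 active = GFP response relative to DMSO above a set limit, near the screen mean plus 3 SD, cut at about 150% in these data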;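 note: ratio of well median GFP fluorescence to mean of DMSO wells on the plate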
# AGP1-GFP MLPCN: yeast TOR pathway AGP1-GFP modulation; AID 2066; S. cerevisiae AGP1-GFP multiplex flow cytometry, 3 h; GFP as percent of DMSO wells; GFP response vs DMSO, % at 10 µM; actives 0.02% (n = 320,000);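 active = GFP response relative to DMSO above a set limit, near screen average plus 3 SD, cut at about 150% in these data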;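 note: median GFP channel fluorescence of the gated AGP1 strain per well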
# JMJD2C inh: inhibitors of human GASC-1 (JMJD2C) demethylase. GST-JMJD2C(1-420) H3K9me3 demethylation, DELFIA europium. inhibition, % at 2.35 µM. actives 0.069% (n = 330,000);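 active = more than half of a compound's replicate wells show inhibition beyond 50%, single wells judged on their own value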;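 note: signal counts dimethyl H3K9 product captured on neutravidin plate; 0% = median of DMSO wells and 100% = 0.3 times that DMSO median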
# Target sequence (Q9H3R0 1-420 limits assumed): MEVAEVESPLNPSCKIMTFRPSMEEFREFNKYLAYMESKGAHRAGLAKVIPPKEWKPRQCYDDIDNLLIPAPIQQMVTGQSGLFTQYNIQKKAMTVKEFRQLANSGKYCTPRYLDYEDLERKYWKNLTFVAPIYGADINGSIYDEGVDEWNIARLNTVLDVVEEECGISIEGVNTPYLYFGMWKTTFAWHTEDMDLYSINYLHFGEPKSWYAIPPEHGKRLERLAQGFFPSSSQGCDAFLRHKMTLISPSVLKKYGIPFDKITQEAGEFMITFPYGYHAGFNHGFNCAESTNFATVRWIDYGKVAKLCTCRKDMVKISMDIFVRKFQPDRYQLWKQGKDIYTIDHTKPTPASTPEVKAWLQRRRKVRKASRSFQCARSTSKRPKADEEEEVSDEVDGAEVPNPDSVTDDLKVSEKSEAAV
# RPL19A TOR yeast: modulators of TOR pathway RPL19A-GFP in S. cerevisiae; S. cerevisiae RPL19A-GFP strain, flow cytometry, 3 h; active compounds read low; percent response vs DMSO, % at 10 µM; actives 0.3% (n = 330,000); AID 2025;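 active = percent response vs DMSO below 50%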;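 note: median channel GFP fluorescence of the barcoded RPL19A-GFP strain; ratio of sample median GFP to plate DMSO average so 100% = DMSO; lower means less RPL19A-GFP as with rapamycin TOR inhibition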
# MEP2 TOR yeast: yeast TOR pathway MEP2-GFP modulation; S. cerevisiae MEP2-GFP strain, flow cytometry GFP, 3 h; 100% = DMSO control level; GFP response vs DMSO, % at 10 µM; actives 0.51% (n = 330,000); AID 2016;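 active = GFP response versus DMSO above a set limit, roughly screen mean plus 3 SD, cut at about 180% in these data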;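 note: median GFP fluorescence of the barcode-gated MEP2-GFP cells per well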
# LAP4 cherry2: yeast LAP4-GFP modulation, second cherry pick | S. cerevisiae LAP4-GFP strain, flow cytometry GFP, 3 h | shares compounds with LAP4-GFP MLPCN | actives 20% (n = 590) | GFP response vs DMSO, % at 10 µM;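 active = GFP signal as percent of the solvent control above about 150%, meaning raised reporter expression, limit read from the data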;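 note: ratio of well median GFP fluorescence to plate DMSO mean so 100% = DMSO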
# MEP2 cherry2: yeast MEP2-GFP modulation, second cherry pick | shares compounds with LAP4-GFP MLPCN | S. cerevisiae MEP2-GFP strain, flow cytometry GFP, 3 h | GFP response vs DMSO, % at 10 µM | actives 10% (n = 590);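 active = GFP signal above 150% of the solvent control wells, that is a rise of more than half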;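 note: median channel GFP fluorescence of all gated yeast cells per well; ratio of median GFP to plate DMSO average so 100% = DMSO level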
# RPL19A-GFP pick2: second confirmation of modulators of TOR reporter RPL19A-GFP in yeast. S. cerevisiae RPL19A-GFP strain, flow cytometry GFP, 3 h; active compounds read low; 100% means same as DMSO wells. AID 2623. actives 3% (n = 590). GFP response vs DMSO, % at 10 µM. shares compounds with LAP4-GFP MLPCN;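 active = under 65% GFP response relative to DMSO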;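 note: median GFP channel fluorescence per well over the all cells gate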
# CIT2 GFP CP2: second confirmation of modulators of TOR reporter CIT2-GFP in yeast. GFP response vs DMSO, % at 10 µM. S. cerevisiae CIT2-GFP strain, flow cytometry GFP, 3 h; DMSO control wells read 100%. actives 8% (n = 590). shares compounds with LAP4-GFP MLPCN;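 active = GFP response vs DMSO above about 150%, limit read from the data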;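 note: median green fluorescence per well over all gated yeast cells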
# AGP1-GFP pick2: reconfirmed modulator of AGP1-GFP TOR reporter in yeast. 590 tested, under 10 active. percent response vs DMSO, % at 10 µM. shares compounds with LAP4-GFP MLPCN. S. cerevisiae AGP1-GFP strain, flow cytometry GFP, 3 h. AID 2643;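 active = over 150 percent of DMSO response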;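 note: median GFP channel fluorescence over all cells without mother daughter split; sample median GFP divided by mean DMSO control so 100% equals DMSO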
# Yeast autofluor: counter-screen for compound autofluorescence in yeast s288c cells; 610 tested, under 10 active; S. cerevisiae s288c, 520 nm autofluorescence, flow cytometry, 3 h; active compounds read high; zero means same as solvent-only cells; shares compounds with LAP4-GFP MLPCN; fluorescence change (kMESF span) at 33 µM;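 active = fluorescence span over the dose series, or activity score, above about 33, limit read from the data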
# An asterisk follows results filed as active; x = no result shown.
SMILES,LAP4-GFP MLPCN,CIT2 TOR yeast,AGP1-GFP MLPCN,JMJD2C inh,RPL19A TOR yeast,MEP2 TOR yeast,LAP4 cherry2,MEP2 cherry2,RPL19A-GFP pick2,CIT2 GFP CP2,AGP1-GFP pick2,others
CSCCC(NC(=O)c1ccc([N+](=O)[O-])cc1Cl)C(=O)OC(C)C(=O)NCc1ccco1 (centres undefined),100,92,97,-6,93,101,x,x,x,x,x,
O=C1C=C(c2ccc3ncccc3c2)C[C@@H](c2ccc(Cl)cc2)C1,151*,77,89,2,93,94,111,98,93,85,97,
CNC[C@@H]1Oc2c(NC(=O)Nc3ccc(F)cc3)cccc2C(=O)N([C@H](C)CO)C[C@@H]1C,x,x,x,-25,x,x,x,x,x,x,x,
O=C(CNC(=S)N(Cc1ccccc1)Cc1ccccc1F)NCCc1ccc(Cl)cc1,97,93,70,-7,60,135,103,100,98,100,104,
COc1cc(C(=O)Nc2nccs2)ccc1OCc1c(C)noc1C,102,97,101,-5,102,107,x,x,x,x,x,
COc1ccc(SC[C@H](Cc2ccccc2)N2CC[C@@H](NC(=O)OCc3ccccc3)CCC2=O)cc1,106,100,98,-9,98,88,x,x,x,x,x,
CCN(CC(=O)Nc1cc(S(=O)(=O)N2CCOCC2)ccc1Cl)Cc1ccccc1,670*,754*,229*,1,215,790*,96,93,99,103,97,Yeast autofluor=-0.1
COc1cc(/C=C2/C(=N)N3C(=NC2=O)SN=C3S(C)(=O)=O)ccc1OS(=O)(=O)c1ccccc1,80,88,22,4,53,115,x,x,x,x,x,
Cc1ccc(-n2ncc3c(=O)n(CC(=O)NC4CCCCC4)cnc32)cc1C,103,103,107,-9,101,106,x,x,x,x,x,
C/C(CC(=O)Nc1ccc(F)cc1F)=N\NC(=O)C(=O)N1CCCCC1,100,98,21,-4,101,118,x,x,x,x,x,
CC(C)OC(=O)c1ccc2nc3ccccc3nc2c1,99,108,99,4,99,108,x,x,x,x,x,
Cc1cccc(C(=O)NNC(=O)Nc2ccccc2)c1,96,103,103,5,105,104,x,x,x,x,x,
Cc1nn(CC(=O)N2CCN(C)CC2)c(=O)c2c1sc1ccccc12,98,104,98,x,100,101,x,x,x,x,x,
Cc1ccc(/C=c2\sc3nc(-c4cccs4)nn3c2=O)o1,174*,125,104,13,103,149,x,x,x,x,x,Yeast autofluor=1.4
CCc1nnc(NC(=O)c2ccc(S(=O)(=O)N(CC)Cc3ccccc3)cc2)o1,141,107,99,-1,96,104,x,x,x,x,x,
O=C(CN(C1CCCCC1)S(=O)(=O)c1ccc(Cl)cc1)N1CCOCC1,90,96,48,-1,54,150,99,100,98,99,97,
C#CCOCCOCCOCCNc1nc(N2CCN(C(=O)CCCCCCCCCCNC(=O)[C@H](CCCCN)n3cc(C)nn3)CC2)nc(N2CCN(C(=O)CCCCCCCCCCNC(=O)[C@@H]([C@H](C)CC)n3cc(CCCCCN)nn3)CC2)n1,153*,89,80,x,88,87,114,121,96,107,101,
CCC(C)NC(=O)CS(=O)Cc1nc(-c2cccc(C)c2)oc1C (centres undefined),156*,123,118,5,86,128,104,103,99,100,98,
O=C1CC(c2ccccc2)c2cc(O)ccc2O1 (centres undefined),101,108,101,-4,104,103,x,x,x,x,x,
O=C(O)c1ccc(COc2ccccc2C=C2C(=O)c3ccccc3C2=O)cc1,104,90,93,1,102,101,110,110,101,108,97,Yeast autofluor=0
O=S1(=O)C=C(Sc2nc3ccccc3s2)c2ccccc21,172*,87,90,8,92,91,175*,106,104,141,94,Yeast autofluor=0.2
O=C(Nc1ncccn1)c1ccc(Cl)c([N+](=O)[O-])c1,82,108,96,-10,101,113,x,x,x,x,x,
O=C(COc1ccccc1)NNC(=S)NC(=O)c1ccccc1,159*,96,102,6,114,97,x,x,x,x,x,Yeast autofluor=2
COc1cc(C(=O)Nn2cnnc2)ccc1OC(F)F,90,94,99,6,100,98,x,x,x,x,x,
COc1ccc(C)cc1NC(=O)CSc1nnc(-c2ccco2)n1N,99,98,107,-1,104,105,x,x,x,x,x,
SMILES,LAP4-GFP MLPCN,CIT2 TOR yeast,AGP1-GFP MLPCN,JMJD2C inh,RPL19A TOR yeast,MEP2 TOR yeast,LAP4 cherry2,MEP2 cherry2,RPL19A-GFP pick2,CIT2 GFP CP2,AGP1-GFP pick2,others
Cc1ccc(C(=O)/C=C/C(=O)c2ccc(C)cc2)cc1,168*,93,84,-3,97,93,x,x,x,x,x,Yeast autofluor=0.61
CN(C)c1oc(/C=C/c2cccs2)nc1S(=O)(=O)c1ccccc1,71,83,13,-3,53,95,99,97,97,95,95,
Cc1c(N)cc(N)cc1C(=O)O,96,102,103,0,108,109,x,x,x,x,x,
O=S(=O)(/N=C(\Sc1ccccc1)c1ccccc1)c1ccc(Cl)cc1,111,86,96,1,97,100,110,105,98,99,100,
COc1ccccc1NC(=O)CN(Cc1ccco1)C(=O)c1ccc(-n2nc(C)cc2C)cc1,105,113,108,-33,113,109,x,x,x,x,x,
O=C(Cn1ncc2c([nH]c3ccccc32)c1=O)N1CCN(c2ccccn2)CC1,95,99,100,-2,104,105,x,x,x,x,x,
